Test results reported in PMC5540273 (PLoS ONE, 2017).

Columns and labels:
Settings in all cases: concentration: 1 μM, replicates: in singlicate; n = 1
MAP3K15 = test system: MAP3K15
MAP3K1 = test system: MAP3K1
MAP3K2 = test system: MAP3K2
MAP3K3 = test system: MAP3K3
MAP3K4 = test system: MAP3K4
MAP4K2 = test system: MAP4K2
MAP4K3 = test system: MAP4K3
MAP4K4 = test system: MAP4K4
MAP4K5 = test system: MAP4K5
MAPKAPK2 = test system: MAPKAPK2
MAPKAPK5 = test system: MAPKAPK5
MARK1 = test system: MARK1
MARK2 = test system: MARK2
MARK3 = test system: MARK3
MARK4 = test system: MARK4
MAST1 = test system: MAST1
MEK1 = test system: T1, MEK1
T1 construct: gene MAP2K1

MEK2 = test system: T2, MEK2
T2 construct: gene MAP2K2

MEK3 = test system: T3, MEK3
T3 construct: gene MAP2K3

MEK4 = test system: T4, MEK4
T4 construct: gene MAP2K4
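Further: KINOMEscan kinase panel screen.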

Row | SMILES | %Inh (MAP3K15) | %Inh (MAP3K1) | %Inh (MAP3K2) | %Inh (MAP3K3) | %Inh (MAP3K4) | %Inh (MAP4K2) | %Inh (MAP4K3) | %Inh (MAP4K4) | %Inh (MAP4K5) | %Inh (MAPKAPK2) | %Inh (MAPKAPK5) | %Inh (MARK1) | %Inh (MARK2) | %Inh (MARK3) | %Inh (MARK4) | %Inh (MAST1) | %Inh (MEK1) | %Inh (MEK2) | %Inh (MEK3) | %Inh (MEK4)
1 | Cc1ccc(C)c(NC(=O)Nc2ccc(C)c(-c3ccc(C(=O)Nc4ccncc4)cc3)c2)c1 [GSK1398473] | 83% | 9% | 30% | 0% | 43% | 0% | 2% | 9% | 5% | 5% | 0% | 0% | 0% | 0% | 3% | 0% | 0% | 0% | 0% | 26%
2 | COC(=O)Nc1nc2cc(Oc3ccc(NC(=O)Nc4cccc(SC)c4)cc3)ccc2[nH]1.Cl [GW697999] | 0% | 15% | 1% | 0% | 0% | 0% | 0% | 0% | 0% | 0% | 0% | 0% | 0% | 0% | 9% | 14% | 0% | 0% | 0% | 12%
3 | O=C(Nc1n[nH]c2nc(-c3ccccc3)ccc12)C1CC1 [SB-708999] | 3% | 17% | 6% | 0% | 28% | 0% | 1% | 53% | 12% | 4% | 0% | 0% | 0% | 0% | 8% | 22% | 6% | 0% | 0% | 0%
4 | COc1ccc(C2=C(Nc3cccc(O)c3)C(=O)NC2=O)cc1 [SB-390766] | 0% | 24% | 0% | 0% | 0% | 0% | 0% | 0% | 0% | 0% | 0% | 46% | 0% | 0% | 19% | 0% | 0% | 0% | 0% | 0%
5 | CN(c1ccc(NC(=O)Nc2cccc(Cl)c2)cc1)c1ccnc(N)n1.Cl [GW830707] | 0% | 0% | 0% | 23% | 0% | 10% | 0% | 0% | 16% | 0% | 0% | 0% | 0% | 43% | 5% | 84% | 16% | 23% | 0% | 0%
6 | CN(c1ccc(F)c(NC(=O)c2cccc(OC(C)(C)C#N)c2Cl)c1)c1ccc2nc(NC(=O)C3CC3)sc2n1 | 0% | 0% | 0% | 15% | 0% | 0% | 0% | 75% | 0% | 0% | 0% | 0% | 0% | 0% | 0% | 40% | 61% | 49% | 0% | 26%
7 | Nc1ncc(-c2ccc3nccc(-c4ccncc4)c3c2)cc1S(=O)(=O)N1CCCCC1 [GSK1693850] | 0% | 9% | 0% | 1% | 14% | 16% | 0% | 5% | 6% | 5% | 0% | 0% | 15% | 0% | 0% | 0% | 0% | 0% | 13% | 33%
8 | Cc1ccc(O)cc1Nc1ccnc2cc(-c3ccc(CN4CCCCC4)o3)ccc12 [GW557777] | 7% | 67% | 29% | 7% | 0% | 29% | 0% | 2% | 3% | 0% | 0% | 8% | 8% | 0% | 0% | 0% | 17% | 30% | 2% | 0%
9 | COc1cc(Nc2nccc(N3CCC(NC(=O)Nc4ccc5c(c4)OCO5)C3)n2)cc(OC)c1OC (centres unmarked) [GSK1379766] | 0% | 8% | 0% | 0% | 29% | 17% | 0% | 0% | 0% | 0% | 0% | 4% | 0% | 0% | 1% | 0% | 0% | 0% | 2% | 8%
10 | CN(c1ccc2c(c1)nc(NCc1ccccc1)n2C)c1ccnc(Nc2ccc(CS(C)(=O)=O)cc2)n1.Cl [GW811603] | 13% | 0% | 0% | 56% | 0% | 0% | 33% | 2% | 0% | 0% | 0% | 30% | 0% | 0% | 5% | 31% | 0% | 0% | 51% | 34%
11 | CCOc1nccc(-c2c(-c3ccc(F)cc3)ncn2C2CCNCC2)n1 [SB-249175] | 57% | 42% | 10% | 7% | 11% | 100% | 0% | 31% | 27% | 0% | 39% | 3% | 29% | 0% | 0% | 0% | 28% | 31% | 43% | 21%
12 | CSc1ccc(NC2=C(c3ccc(Cl)cc3)C(=O)NC2=O)cc1 [SB-317658] | 0% | 0% | 1% | 29% | 37% | 12% | 1% | 16% | 17% | 1% | 0% | 3% | 0% | 28% | 21% | 23% | 3% | 6% | 0% | 0%
13 | Nc1ncnc2scc(-c3ccc(NC(=O)Cc4cc(F)ccc4F)cc3)c12.O=C(O)C(F)(F)F [SB-731254-M] | 24% | 10% | 82% | 63% | 22% | 16% | 54% | 1% | 70% | 35% | 10% | 27% | 31% | 0% | 6% | 21% | 24% | 19% | 23% | 18%
14 | Cl.Cl.NCC(NC(=O)c1cc(-c2cccnc2)c(-c2ccnc3[nH]ccc23)s1)c1ccccc1 (centres unmarked) [GSK1323434] | 0% | 7% | 3% | 0% | 0% | 41% | 0% | 82% | 0% | 6% | 0% | 0% | 40% | 0% | 8% | 0% | 0% | 0% | 39% | 25%
15 | CC(C)NCC(Cc1ccccc1)NC(=O)c1cc(Br)c(-c2ccnc3[nH]ccc23)s1.Cl.Cl (centres unmarked) [GSK1383281] | 0% | 0% | 34% | 0% | 0% | 0% | 0% | 27% | 0% | 0% | 0% | 11% | 31% | 60% | 0% | 0% | 0% | 0% | 87% | 39%
16 | Cl.O=C(Nc1ccc(Oc2ccc3[nH]c(NC(=O)c4ccco4)nc3c2)cc1)Nc1cc(C(F)(F)F)ccc1F [GW683134] | 0% | 27% | 7% | 0% | 0% | 0% | 17% | 24% | 32% | 93% | 0% | 0% | 0% | 0% | 6% | 8% | 0% | 0% | 0% | 10%
